In PubChem BioAssay (NCI):
About 79,000 compounds went through this panel and 15% of them were active in at least one assay; those are over-represented in the sample as a whole. Unmarked numbers belong to inactive results. The source made the active and inactive calls. No stated cut-off is given here; in the data, active means growth inhibition above about 70%; inactive means the rest.

Tests used:
[1] = NCI Yeast Anticancer Drug Screen. Data for the rad50 strain (AID 155);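 further: 0% = growth of vehicle-only cultures of the same strain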; conditions: S. cerevisiae rad50 strain growth inhibition; at 50.0 µM; active compounds read high
Summary of the method: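 Vehicle-treated cultures provide the reference for the growth inhibition reported for compound-exposed, repair-deficient yeast.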

[2] = NCI Yeast Anticancer Drug Screen. Data for the mec2-1 strain (AID 157); conditions: S. cerevisiae mec2-1 strain, at 50.0 µM, active compounds read high
Summary of the method: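 Using mec2-1 yeast: add compound, measure growth, express inhibition versus vehicle-treated cultures.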

[3] = NCI Yeast Anticancer Drug Screen. Data for the sgs1 mgt1 strain (AID 161);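 further: 0% = growth of cultures given vehicle only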; conditions: S. cerevisiae sgs1 mgt1 strain, at 50.0 µM, active compounds read high
Summary of the method: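 Yeast cells carrying a defined DNA-repair defect were exposed to test compounds. Growth inhibition was measured relative to vehicle-treated controls.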

[4] = NCI Yeast Anticancer Drug Screen. Data for the cln2 rad14 strain (AID 165);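 further: 0% = growth equal to vehicle treated cultures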; conditions: S. cerevisiae cln2 rad14 strain, at 50.0 µM, active compounds read high
Summary of the method: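 Yeast strain cln2 rad14, bearing defects in cell cycle control and DNA repair, serves as the test system; values reflect growth inhibition compared with vehicle.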

[5] = NCI Yeast Anticancer Drug Screen. Data for the bub3 strain (AID 167); conditions: S. cerevisiae bub3 mutant strain, at 50.0 µM, active compounds read high
Summary of the method: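 Mutant yeast screening strain plus compound; vehicle-treated cultures serve as the 0% inhibition reference.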

[6] = NCI Yeast Anticancer Drug Screen. Data for the mlh1 rad18 strain (AID 175); conditions: S. cerevisiae mlh1 rad18 strain growth inhibition; at 50.0 µM; active compounds read high
Summary of the method: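 Steps: expose repair-defective yeast to compound; measure growth; express inhibition against vehicle-treated controls.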

Row | SMILES | growth inhibition [1] | growth inhibition [2] | growth inhibition [3] | growth inhibition [4] | growth inhibition [5] | growth inhibition [6]
1 | COc1ccc(S(=O)(=O)N/N=C/c2cc(I)cc([N+](=O)[O-])c2O)cc1OC | 35% | 22.1% | 17.1% | 4.95% | -3.75% | 38%
2 | CN(C)/C=N/c1nc2ncn(CCOC(=O)c3ccccc3)c2c(=O)[nH]1 | -20.6% | -24.6% | 11.3% | 10.6% | -11.4% | -20.9%
3 | S=C(Cc1ccccc1)Nc1ccccc1 | 12.1% | -18.5% | 14.1% | -22.9% | -25.4% | 3.3%
4 | COC(=O)NC(c1ccccc1)C(C)I (stereo unspecified) | 7.3% | -0.6% | -2.85% | -9.65% | 3.25% | 12.3%
5 | Cc1ccc2c(c1)[nH]c1ccccc12 | 15.3% | 13.7% | 26.2% | -14.2% | 22.6% | 23.9%
6 | CCOC(=O)n1oc2ccc(Br)cc2c1=O | 53.3% | 58% | 76.2% (active) | 45% | 61.6% | 64.5%
7 | CN(C)c1ncnc2cn[nH]c12 | 3.6% | -5.75% | 0.25% | 5.7% | 17.4% | 0.6%
8 | CCOC(=O)c1c(C(=O)Nc2ccccc2)c(-c2ccccc2)n(NC(=O)c2cccc(Cl)c2)c1C | 18.1% | 10.3% | 3.9% | 7.2% | -4.85% | 21.5%
9 | C[C@@]12CCC[C@H]1[C@@H]1CC=C3C[C@@H](S)CC[C@]3(C)[C@H]1CC2 | -6.75% | 4.5% | -3.25% | -31.1% | -6.9% | -13.7%
10 | CC(=O)OC1CCC2(C)C(CCC3C2CCC2(C)C(C(C)C(=O)O)CCC32)C1 (stereo unspecified) | -10.7% | 1.85% | 1.45% | 10.8% | -3.6% | 3.9%
11 | O=C1OC(c2ccccc2Cl)Sc2ccccc21 (stereo unspecified) | -3.25% | 25.1% | 20.1% | -30.7% | 55.8% | 32.8%
12 | CCCOC(=O)CC(=O)OCC | 6% | 17.2% | -4.95% | -11.8% | -7.15% | -17.4%
13 | O=CNc1ccc(F)c(F)c1 | -16.8% | -16.4% | -6.95% | -5.35% | -7.2% | -10.1%
14 | Cc1ccc(C(C)C)cc1NC(=O)c1cccc([N+](=O)[O-])c1 | -8.4% | 6.9% | 18.9% | -7.1% | 18.9% | 8%
15 | Cc1[nH]n(-c2ccccc2)c(=O)c1/C=N\C(N)=S | -37% | -37.9% | -34.1% | -50.9% | -48% | -25.1%
16 | Cc1ccc(-c2c(N)nc(NC#N)nc2CCC(=O)Nc2ccccc2[N+](=O)[O-])cc1 | 1.9% | 1.35% | -14.6% | 5.5% | 3.7% | 5.4%
17 | O=c1nc(Sc2ccccc2)ccn1C1OC(CO)C(O)C1O (stereo unspecified) | -11.5% | -8.95% | -1.45% | 9.35% | 6.55% | 5.95%
18 | COc1cc2c(oc(=O)c3cc4cc([Si](C)(C)C)oc4c(OC)c32)c2cccc(O)c12 | -0.5% | -27.4% | -26.6% | -23.2% | 6.9% | -8.25%
19 | O=[N+]([O-])c1ccc(SC2OC(CO)C(O)C(O)C2O)c([N+](=O)[O-])c1 (stereo unspecified) | 2.05% | 29.4% | 3.95% | -14.2% | -5.35% | 20.8%
20 | O=[S@@]1Nc2cc(Cl)c(Cl)cc2S1 | 9.6% | -2% | -6.6% | 3.45% | -0.05% | 14.1%
21 | O=C1CC2(CCCC2)C(=O)N1c1cccc([N+](=O)[O-])c1 | 10.8% | 5% | 17.4% | 11% | 11.7% | -4.85%

Row | SMILES | growth inhibition [1] | growth inhibition [2] | growth inhibition [3] | growth inhibition [4] | growth inhibition [5] | growth inhibition [6]
22 | ClC1CCC(c2ccccc2)CC1 (stereo unspecified) | 9.2% | -3.45% | 1.5% | 3.75% | -11.2% | -2.6%
23 | COC(=O)c1cc(C(=O)OC)c(C/C(=N/NC(N)=S)C(=O)Nc2ccc(Cl)c(Cl)c2)nc1C/C(=N/NC(N)=S)C(=O)Nc1ccc(Cl)c(Cl)c1 | 28.4% | 14.9% | 7.1% | 34.2% | 32.7% | 44%
24 | CNc1ccc(O)cc1 | 3.6% | 6.9% | 5.75% | -24.4% | -0.05% | 15.4%
25 | CN(C)c1ccc2c(c1)C(O)c1ccccc1-2 (stereo unspecified) | -7.3% | -6.55% | 1.1% | -0.65% | 19.4% | 0.7%
26 | COc1cc2c(cc1O)C(=O)CCCC2 | -13.8% | 0.75% | -17.8% | -2.25% | 14.1% | 1.2%
27 | C=CCC(O)CC=C | -8% | -47.5% | 7.15% | -6.5% | 5.2% | -1.7%
28 | CN(C)CCC(CCN(C)C)=NO | -37.2% | -49.1% | 3.4% | 15.5% | -31.4% | -12.1%
29 | CSC1=Nc2ccccc2N=C(c2ccccc2)C1 | 41.9% | -10.8% | 52% | 9.05% | 44.8% | 23.3%
30 | CNCCNc1ncc([N+](=O)[O-])s1 | -3.25% | -9.1% | -37.6% | -25.1% | -43% | -32.5%
31 | CCC(=O)NN(C(C)=O)c1ccccc1 | 10.3% | -21.4% | 6.4% | -16.2% | 8.8% | 18.9%
32 | O=c1[nH]ncc2ccccc12 | -3.1% | -16.2% | -3.95% | -53.5% | -4.75% | -2.45%
33 | COc1ccc([N+](=O)[O-])c(OC)c1 | 4.4% | -19.1% | -30.9% | 17.2% | -23.4% | 9.05%
34 | CS(=O)(=O)OCC1NC(=O)C(COS(C)(=O)=O)NC1=O (stereo unspecified) | -10.4% | 2.8% | -3.15% | 2% | -0.65% | 3.7%
35 | Cc1cccc(Cl)c1NC(=O)N(C)c1ccccc1 | 8.95% | -11.9% | 14.2% | 23.4% | 23.9% | 11.7%
36 | CCOC(=O)[C@H]1Nc2ccc(C)cc2C2c3ccccc3CC21 (stereo partly specified) | -1.5% | -28.2% | 3.45% | -1.7% | -23.3% | -22.8%
37 | CCOC(=O)C1OC1(C)c1ccc(Cl)cc1 (stereo unspecified) | 6.1% | 3.8% | -0.7% | 5.25% | -5.8% | 0.6%
38 | CCOP(=O)(OCC)C(NC(=O)C(C(F)(F)F)C(F)(F)F)c1ccccc1 (stereo unspecified) | 7.85% | 16.2% | 0.05% | 24.4% | 34.1% | -14.1%
39 | CC(C)CC(NC(=O)CNC(=O)CNC(=O)OCc1ccccc1)C(=O)O (stereo unspecified) | -0.1% | 7.75% | -2.1% | -21.8% | -0.9% | 10.8%
40 | O=C(NC(=O)c1cn(CCN(CCO)C(=O)NCCCCCCNC(=O)N(CCO)CCn2cc(C(=O)NC(=O)OCc3ccccc3)c(=O)[nH]c2=O)c(=O)[nH]c1=O)OCc1ccccc1 | -2.5% | 7.05% | -18.9% | -23.9% | 0.9% | -17.9%
41 | C1=NC(c2ccccc2)=CN(C2CCCCC2)C1(c1ccccc1)C1CCCCC1 (stereo unspecified) | 97.1% (active) | 96.5% (active) | 97.2% (active) | 94.6% (active) | 95.7% (active) | 96.5% (active)
